Compound activity: PubChem BioAssay, several laboratories
MEKK3 PB1 HTS – MEKK3-MEK5 PB1 interaction, increase or decrease; bead-based flow cytometry, Alexa488-MEK5 binding to MEKK3; actives lie on both sides; 0 = blocked by unlabeled MEK5, 100 = vehicle; binding response (% of control), % at 10 µM; actives 1.4% (n = 290,000);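 active means binding response more than 3 SD above or below the average of its plate-row segment, actives on both sides; inconclusive means wells at one plate position flagged as instrument error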;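 further: Alexa488 bead fluorescence after subtracting the streptavidin-only scavenger bead signal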
UBC13 polyUb – inhibitors of human UBC13 polyubiquitin chain formation; P61088; TR-FRET; inhibition, % at 20 µM; actives 0.47% (n = 330,000); in the data active means inhibition above about 45%, passing the limit was not always enough; inconclusive means no clear call, values can overlap the other calls
Target sequence (P61088 whole entry, looked up): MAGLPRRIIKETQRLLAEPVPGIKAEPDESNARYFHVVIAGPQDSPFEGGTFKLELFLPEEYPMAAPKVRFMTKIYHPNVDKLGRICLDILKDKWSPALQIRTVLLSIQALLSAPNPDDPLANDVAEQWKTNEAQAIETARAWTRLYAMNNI
MEKK2mut PB1 HTS – signal of MEK5 binding to mutant human MEKK2 PB1 domain; actives 0.35% (n = 290,000); AID 1530; percent response, % at 10 µM; bead flow cytometry, Alexa488-MEK5 binding to MEKK2 mutant; in the data active means percent response above about 24%, passing the limit was not always enough
MEKK2wt PB1 HTS – raises or lowers MEK5 binding to wildtype human MEKK2 PB1 domain. bead flow cytometry, Alexa488-MEK5 binding to MEKK2 WT; actives lie on both sides. binding response (% of control), % at 10 µM. Q9Y2U5. actives 1.1% (n = 290,000). AID 1531; in the data active means binding response below about 67% or above about 130%; inconclusive means no clear call, values can overlap the other calls; inactive means in between
Casp3 UBC13 ctr – inhibits human caspase-3 in UBC13 counter-screen | shares compounds with UBC13 polyUb | Recombinant caspase-3, Caspase-Glo 3/7 luminescence, 60 min | inhibition, % at 20 µM | actives 4% (n = 1,400) | AID 488856;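 active means mean inhibition across replicates above about 26%, limit read from the data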;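 further: plate controls were DMSO with caspase-3 for no effect and DMSO wells lacking enzyme for full effect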
Target sequence (P42574 whole entry, looked up): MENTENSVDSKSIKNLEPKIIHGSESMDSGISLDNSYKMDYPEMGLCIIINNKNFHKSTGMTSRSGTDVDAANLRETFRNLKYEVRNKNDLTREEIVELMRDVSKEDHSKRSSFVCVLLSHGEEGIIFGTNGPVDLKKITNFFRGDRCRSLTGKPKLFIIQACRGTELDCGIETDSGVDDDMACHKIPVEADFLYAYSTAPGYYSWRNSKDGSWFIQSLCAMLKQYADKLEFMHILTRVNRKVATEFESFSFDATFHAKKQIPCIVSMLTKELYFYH
UBC13 conf – confirmation of human UBC13 polyubiquitin inhibitors; inhibition, % at 10 µM; actives 68% (n = 1,400); UBC13 polyubiquitination, TR-FRET, biochemical; AID 488859; shares compounds with UBC13 polyUb; in the data active means inhibition above about 45%; inconclusive means no clear call, values can overlap the other calls
An asterisk follows results filed as active; ? = inconclusive; . = no result shown. This is a sample that favours compounds with a hit; in the whole collection about 2.3% have one here.

SMILES	MEKK3 PB1 HTS	UBC13 polyUb	MEKK2mut PB1 HTS	MEKK2wt PB1 HTS	Casp3 UBC13 ctr	UBC13 conf
CCCCc1ccc(/C=C(\C#N)C(N)=S)s1	108	53*	5	5.0*	1	59*
CN(C)CCCn1c(N)c(C#N)c2nc3ccccc3nc21	99	-22	-9	100	.	.
CCOc1ccc(-c2[nH]ncc2Oc2cccc(OC)c2)c(O)c1	84	63*	-8	93	3	60*
Cc1ncc(S(=O)(=O)c2ccc(Cl)cc2)c(N)n1	.	45*	.	.	-1	49*
O=C(NCC1CCN(Cc2ccc(F)cc2)CC1)C1CCCN(c2ncnc3c2nc2n3CCCCC2)C1 (centres undefined)	98	78*	3	107	-3	95*
COc1ccc(N2CCN(C(=O)CSc3ccc([N+](=O)[O-])cc3)CC2)cc1	90	-12	-3	87	.	.
CCNC(=S)N=Nc1c(O)[nH]c2ccc([N+](=O)[O-])cc12	100	45*	-2	98	1	60*
COc1cc2nc(=S)n3[nH]c(CCn4c(C)nc5ccccc54)nc3c2cc1OC	104	26	6	106	.	.
Cc1c(C)n(Cc2ccccc2)c2ncnc(N)c12	109	59*	3	103	1	61*
Cc1nn(CC(=O)O)c(C)c1[N+](=O)[O-]	101	1	-10	99	.	.
C=CCNC(=O)COC(=O)c1c2c(nc3ccccc13)CCC2	102	-14	-1	101	.	.
Cc1ccccc1OCC(=O)N1N=C(c2cccnc2)CC1(O)C(F)(F)F (centres undefined)	106	7	3	102	.	.
COC(=O)c1c(-c2ccc(SC)cc2)sc2ccc(OC)cc12	.	50*	.	.	-1	?
CC(=O)NN(O)C1N(C)C(=O)N(Cc2ccccc2)C1(C)C (centres undefined)	.	1	.	.	.	.
O=C(CCCCCN1C(=O)c2cccc3cccc(c23)C1=O)NC1CCS(=O)(=O)C1 (centres undefined)	102	83*	4	99	-2	98*
COc1cc(/C=N/NC(=O)c2cc(-c3ccccc3)sc2N)cc(OC)c1OC	106	-3	4	106	.	.
FC(F)(F)c1cc(CCN2CCNC[C@H]2Cc2cccc3ccccc23)cc(C(F)(F)F)c1	.	96*	.	.	2	98*
O=C(C1=C(O)C(=O)N(CCN2CCOCC2)C1c1ccc([N+](=O)[O-])cc1)c1cccs1 (centres undefined)	108	-1	7	112	.	.
COc1ccc(C[C@H]2CN3C(=NC[C@H]3C)N2CCNC(=O)c2ccc(C)c(Br)c2)cc1	104	11	10	126	.	.
CC(C)C[C@@H]1CN=C(N)N1C[C@@H]1CCCN1C[C@H](C)N1C[C@@H](Cc2ccccc2)N(CCCC2CCCC2)C1=N	.	61*	.	.	-5	64*
COC(=O)[C@@H](NC(=O)O[C@@H]1C(=O)c2cc(Br)ccc2O[C@H]1c1cccc(OC)c1)C(C)C	101	20	-6	95	.	.
O=C(COC(=O)c1cc(Cl)ccc1O)NC(=O)NCc1ccccc1	.	50*	.	.	-3	?
Cc1ccc(C(=O)NCCCN2CCOCC2)cc1S(=O)(=O)N1CCOCC1	.	2	.	.	.	.
Cc1ccc(NS(=O)(=O)c2ccc(OCC(=O)NCc3ccccn3)cc2)cc1	102	-7	4	102	.	.
CCCCN(CC)CCNC(=O)c1cn(C)c(=O)c2c1c1ccccc1n2C	105	4	7	110	.	.
SMILES	MEKK3 PB1 HTS	UBC13 polyUb	MEKK2mut PB1 HTS	MEKK2wt PB1 HTS	Casp3 UBC13 ctr	UBC13 conf
Cc1cccnc1NC(=O)Cn1nc(-c2ccccc2)oc1=S	108	1	-2	102	.	.
CCCCN(C)CCNC(=O)c1cc2c(-c3cccc(OC)c3)nn(C)c2s1	90	46*	9	115	1	45
OCCN1CCN(CC/C=C2/c3ccccc3Sc3ccc(C(F)(F)F)cc32)CC1	.	66*	.	.	-1	71*
CCOC(=O)c1cc(C(C)=O)c(=O)[nH]c1C	106	-9	0	98	.	.
COc1cccc(-c2nnc3n2N=C(c2cc(OC)ccc2OC)CS3)c1	101	56*	-1	95	-3	48*
CCC(OCC(O)CN1CCN(CCN2C(=O)c3cccc4cccc(c34)C2=O)CC1)c1ccccc1 (centres undefined)	100	82*	-1	105	4	97*
